The campaign covered roughly 5,500 compounds. About 2,000 (36%) were called active. Another 18% or so got no clear call; they are omitted. Cut-off read from the data, not from the text of the source: active = normalized growth mostly below about 0.91 (no sharp cut-off); inconclusive = no clear call, values can overlap the other calls; inactive = mostly above about 0.92. The list shows a part of the results.
Assay: chemical genetic growth profiling, strain panel (AID 1159580);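 note: tested at 20 µM; growth read once vehicle control cultures reached saturation at 30 °C; 1 = growth at the plate median or of vehicle wells; lower values mean less growth of the strain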
Details: S. cerevisiae deletion strains, growth OD
[1] = locus YAR019C, strain CDC15, stronger effect = lower value
[2] = locus YBL105C, strain PKC1, stronger effect = lower value
[3] = locus YBR135W, strain CKS1, stronger effect = lower value
[4] = locus YBR136W, strain MEC1, stronger effect = lower value
[5] = locus YBR160W, strain CDC28, stronger effect = lower value
[6] = locus YDL017W, strain CDC7, stronger effect = lower value
[7] = locus YDL028C, strain MPS1, stronger effect = lower value
[8] = locus YDL101C, strain DUN1, stronger effect = lower value
[9] = locus YDL108W, strain KIN28, stronger effect = lower value
[10] = locus YDL132W, strain cdc53, stronger effect = lower value
[11] = locus YDL214C, strain PRR2, stronger effect = lower value
[12] = locus YDR052C, strain DBF4, stronger effect = lower value
[13] = locus YDR054C, strain cdc34, stronger effect = lower value
[14] = locus YDR226W, strain ADK1, stronger effect = lower value
[15] = locus YDR477W, strain SNF1, stronger effect = lower value
[16] = locus YER123W, strain YCK3, stronger effect = lower value
[17] = locus YER133W, strain GLC7, stronger effect = lower value
[18] = locus YFL009W, strain cdc4, stronger effect = lower value
[19] = locus YFL029C, strain CAK1, stronger effect = lower value
[20] = locus YFR003C, strain YPI1, stronger effect = lower value
[21] = locus YFR019W, strain FAB1, stronger effect = lower value
[22] = locus YFR028C, strain CDC14, stronger effect = lower value
[23] = locus YGR040W, strain KSS1, stronger effect = lower value
[24] = locus YGR052W, strain FMP48, stronger effect = lower value
[25] = locus YGR092W, strain DBF2, stronger effect = lower value
[26] = locus YHR030C, strain SLT2, stronger effect = lower value
[27] = locus YHR079C, strain IRE1, stronger effect = lower value
[28] = locus YHR082C, strain KSP1, stronger effect = lower value
[29] = locus YHR205W, strain SCH9, stronger effect = lower value
[30] = locus YIL147C, strain SLN1, stronger effect = lower value
[31] = locus YJL095W, strain BCK1, stronger effect = lower value
[32] = locus YJL128C, strain PBS2, stronger effect = lower value
[33] = locus YJL157C, strain FAR1, stronger effect = lower value
[34] = locus YJR016C, strain ILV3, stronger effect = lower value
[35] = locus YJR066W, strain TOR1 (second series), stronger effect = lower value
[36] = locus YJR066W, strain TOR1, stronger effect = lower value
[37] = locus YKL048C, strain ELM1, stronger effect = lower value
[38] = locus YKL067W, strain YNK1, stronger effect = lower value
[39] = locus YKL101W, strain HSL1, stronger effect = lower value
[40] = locus YKL193C, strain SDS22, stronger effect = lower value
[41] = locus YKL203C, strain TOR2, stronger effect = lower value
[42] = locus YLR113W, strain HOG1, stronger effect = lower value
[43] = locus YLR133W, strain CKI1, stronger effect = lower value
[44] = locus YLR403W, strain SFP1, stronger effect = lower value
[45] = locus YML070W, strain DAK1, stronger effect = lower value
[46] = locus YMR001C, strain CDC5, stronger effect = lower value
[47] = locus YMR205C, strain PFK2 (second series), stronger effect = lower value
[48] = locus YMR277W, strain FCP1, stronger effect = lower value
[49] = locus YNL006W, strain LST8, stronger effect = lower value
[50] = locus YNL020C, strain ARK1, stronger effect = lower value
[51] = locus YNL161W, strain CBK1, stronger effect = lower value
[52] = locus YNL183C, strain NPR1, stronger effect = lower value
[53] = locus YNL207W, strain RIO2, stronger effect = lower value
[54] = locus YNL222W, strain SSU72, stronger effect = lower value
[55] = locus YNL307C, strain MCK1 (second series), stronger effect = lower value
[56] = locus YOL078W, strain AVO1, stronger effect = lower value
[57] = locus YOL136C, strain PFK27, stronger effect = lower value
[58] = locus YOR061W, strain CKA2, stronger effect = lower value
[59] = locus YOR119C, strain RIO1, stronger effect = lower value
[60] = locus YOR231W, strain MKK1, stronger effect = lower value
[61] = locus YOR329C, strain SCD5, stronger effect = lower value
[62] = locus YPL031C, strain PHO85, stronger effect = lower value
[63] = locus YPL153C, strain RAD53, stronger effect = lower value
[64] = locus YPL204W, strain HRR25, stronger effect = lower value
[65] = locus YPL209C, strain IPL1, stronger effect = lower value
[66] = locus YPL256C, strain CLN2, stronger effect = lower value
[67] = locus YPR025C, strain CCL1, stronger effect = lower value
[68] = locus YPR106W, strain ISR1, stronger effect = lower value
[69] = locus YPR111W, strain DBF20, stronger effect = lower value
[70] = strain NNK1, stronger effect = lower value
[71] = strain TSCII, stronger effect = lower value

Measured: normalized growth

CC(NC(=S)N/N=C\c1ccccc1O)c1ccccc1 (stereo not drawn)
active: [26] 0.772
inactive: [1] 0.984 | [2] 0.982 | [3] 0.971 | [4] 0.975 | [5] 0.974 | [6] 0.974 | [7] 0.981 | [8] 0.977 | [9] 0.969 | [10] 0.973 | [11] 0.973 | [12] 0.986 | [13] 0.951 | [14] 0.97 | [15] 0.927 | [16] 0.905 | [17] 0.953 | [18] 0.972 | [19] 0.974 | [20] 0.979 | [21] 0.99 | [22] 0.982 | [23] 0.944 | [24] 1.06 | [25] 0.897 | [27] 0.951 | [28] 1.03 | [29] 1.01 | [30] 0.985 | [31] 0.87 | [32] 0.986 | [33] 0.966 | [34] 0.977 | [35] 0.944 | [36] 0.943 | [37] 0.972 | [38] 0.992 | [39] 0.978 | [40] 0.976 | [41] 0.98 | [42] 0.966 | [43] 0.97 | [44] 0.939 | [45] 0.964 | [46] 0.979 | [47] 0.977 | [48] 0.971 | [49] 0.991 | [50] 0.964 | [51] 0.984 | [52] 0.896 | [53] 0.976 | [54] 0.974 | [55] 0.933 | [56] 0.978 | [57] 0.984 | [58] 0.959 | [59] 1.04 | [60] 0.981 | [61] 0.983 | [62] 0.927 | [63] 0.929 | [64] 0.922 | [65] 0.979 | [66] 0.944 | [67] 0.979 | [68] 0.992 | [69] 0.983 | [70] 0.992 | [71] 0.978

COc1ccccc1NC(=S)N/N=C\c1ccccc1O
inactive: [1] 0.962 | [2] 0.968 | [3] 0.967 | [4] 0.965 | [5] 0.967 | [6] 0.967 | [7] 0.96 | [8] 0.978 | [9] 0.954 | [10] 0.965 | [11] 0.941 | [12] 0.973 | [13] 0.957 | [14] 0.959 | [15] 0.938 | [16] 0.928 | [17] 0.942 | [18] 0.965 | [19] 0.953 | [20] 0.97 | [21] 0.976 | [22] 0.966 | [23] 0.939 | [24] 1.02 | [25] 0.891 | [26] 0.903 | [27] 0.956 | [28] 0.964 | [29] 0.98 | [30] 0.961 | [31] 0.978 | [32] 0.957 | [33] 0.951 | [34] 0.979 | [35] 0.903 | [36] 0.942 | [37] 0.962 | [38] 0.955 | [39] 0.948 | [40] 0.964 | [41] 0.971 | [42] 0.955 | [43] 0.942 | [44] 0.916 | [45] 0.973 | [46] 0.958 | [47] 0.959 | [48] 0.966 | [49] 0.97 | [50] 0.955 | [51] 0.967 | [52] 0.975 | [53] 0.97 | [54] 0.967 | [55] 0.949 | [56] 0.968 | [57] 0.967 | [58] 0.931 | [59] 0.941 | [60] 0.967 | [61] 0.969 | [62] 0.93 | [63] 0.937 | [64] 0.941 | [65] 0.967 | [66] 0.929 | [67] 0.968 | [68] 0.969 | [69] 0.978 | [70] 0.986 | [71] 0.969

CC(C)(C)NC(=S)N/N=C\c1ccccc1O
inactive: [1] 0.954 | [2] 0.957 | [3] 0.958 | [4] 0.958 | [5] 0.947 | [6] 0.96 | [7] 0.951 | [8] 0.964 | [9] 0.947 | [10] 0.95 | [11] 0.924 | [12] 0.97 | [13] 0.943 | [14] 0.961 | [15] 0.876 | [16] 0.848 | [17] 0.882 | [18] 0.928 | [19] 0.947 | [20] 0.955 | [21] 0.95 | [22] 0.957 | [23] 0.875 | [24] 0.954 | [25] 0.692 | [26] 0.901 | [27] 0.806 | [28] 0.931 | [29] 0.972 | [30] 0.953 | [31] 0.941 | [32] 0.949 | [33] 0.891 | [34] 0.954 | [35] 0.878 | [36] 0.789 | [37] 0.947 | [38] 0.897 | [39] 0.917 | [40] 0.951 | [41] 0.968 | [42] 0.915 | [43] 0.926 | [44] 0.867 | [45] 0.902 | [46] 0.95 | [47] 0.941 | [48] 0.93 | [49] 0.945 | [50] 0.903 | [51] 0.955 | [52] 0.955 | [53] 0.954 | [54] 0.944 | [55] 0.841 | [56] 0.955 | [57] 0.904 | [58] 0.882 | [59] 0.909 | [60] 0.828 | [61] 0.959 | [62] 0.867 | [63] 0.865 | [64] 0.837 | [65] 0.941 | [66] 0.949 | [67] 0.954 | [68] 0.968 | [69] 0.949 | [70] 0.967 | [71] 0.94

— PubChem BioAssay AID1159580 (chemical genetic matrix, 2015)
